Experimental data as given in PubChem BioAssay AID720711 (National Center for Advancing Translational Sciences (NCATS), 2013).
Hit rate of the full screen: of about 360,000 compounds, about 290 (0.081%) were called active. Shown is part of a subset that was picked to be rich in actives. Values without a mark were called inactive. Calls come from the whole dose curve; as a rule, active = well fitted activation curve with a large enough effect; inconclusive = small, poorly fitted or top-dose-only effect; inactive = no such curve, though single readings can be large or run the other way.

molecular target: Rap guanine nucleotide exchange factor 4 (Homo sapiens) (UniProt Q8WZA2); test: qHTS for Agonist of cAMP-regulated guanine nucleotide exchange factor 4 (EPAC2): primary screen; conditions: biochemical qHTS; Potency: EPAC2 activation; series mostly up to 154 µM; activation: at the top concentration; note: nearly all actives have a fitted effect of over 50% in size
Sequence (Q8WZA2 whole entry, looked up): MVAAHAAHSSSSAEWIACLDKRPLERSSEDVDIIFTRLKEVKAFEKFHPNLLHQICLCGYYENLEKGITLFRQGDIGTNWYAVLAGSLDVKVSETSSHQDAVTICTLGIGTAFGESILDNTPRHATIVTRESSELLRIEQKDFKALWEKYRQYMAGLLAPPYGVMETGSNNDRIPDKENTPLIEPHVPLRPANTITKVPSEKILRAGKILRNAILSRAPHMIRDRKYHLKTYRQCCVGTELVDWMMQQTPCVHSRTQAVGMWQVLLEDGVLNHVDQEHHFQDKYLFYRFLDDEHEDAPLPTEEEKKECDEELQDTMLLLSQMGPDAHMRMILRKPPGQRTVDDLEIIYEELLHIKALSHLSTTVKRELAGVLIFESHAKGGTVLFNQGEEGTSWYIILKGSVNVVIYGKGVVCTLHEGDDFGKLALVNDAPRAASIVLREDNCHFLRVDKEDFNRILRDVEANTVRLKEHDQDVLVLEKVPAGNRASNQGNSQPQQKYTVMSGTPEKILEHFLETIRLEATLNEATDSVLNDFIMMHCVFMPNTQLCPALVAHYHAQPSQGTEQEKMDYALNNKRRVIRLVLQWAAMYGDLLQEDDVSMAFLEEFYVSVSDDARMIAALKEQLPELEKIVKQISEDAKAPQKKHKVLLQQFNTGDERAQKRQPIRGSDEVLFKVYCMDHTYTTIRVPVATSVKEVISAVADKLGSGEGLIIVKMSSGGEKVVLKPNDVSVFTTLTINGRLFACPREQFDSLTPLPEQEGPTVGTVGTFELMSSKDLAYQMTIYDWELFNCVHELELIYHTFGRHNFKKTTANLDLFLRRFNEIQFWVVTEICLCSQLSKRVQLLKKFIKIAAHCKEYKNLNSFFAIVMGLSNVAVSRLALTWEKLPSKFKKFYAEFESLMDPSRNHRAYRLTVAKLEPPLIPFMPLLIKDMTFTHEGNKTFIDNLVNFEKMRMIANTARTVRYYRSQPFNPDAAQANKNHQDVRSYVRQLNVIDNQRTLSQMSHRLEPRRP
Summary of the method: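 Setup: EPAC2 100 nM, labeled Rap1B complex 250 nM, free GDP 50 uM. Compound titrations pinned in, brief spin, 5 min room temperature incubation. Kinetic fluorescence read over 30 min, normalized to 6.5 mM cAMP.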
Potency is the fitted concentration of half-maximal effect.

Compound | activation | Potency
Cn1ncc(N2CCN(S(=O)(=O)c3ccc(Br)cc3)CC2)c(Cl)c1=O | 13.2% | –
CCCC(=O)NC(=S)Nc1ccc(CN2CCOCC2)cc1 | 12.4% | –
COc1cc(C)c(Cl)cc1S(=O)(=O)n1ccnc1 | 7.42% | –
COCc1cc(C)nc2sc(C(=O)NC3CCCCC3)c(N)c12 | 2.58% | –
Cc1ccc(SCC(=O)c2cc(C)c(OC(=S)N(C)C)c(C)c2)cc1 | 0.372% | –
Cc1ccc2c(=O)oc(N(C)C)nc2c1 | 24.5% | –
O=C(CCCl)Nc1ccc(S(=O)(=O)NCc2ccco2)cc1 | 4.68% | –
CCN(CC)CCn1c(N)c(S(=O)(=O)c2ccccc2)c2nc3ccccc3nc21 | 12.3% | –
CCCCc1nc2cc(C(=O)N3CCCCC3CCO)ccc2o1 (configuration not stated) | 10.4% | –
CCN(CC)c1ncnc2c1ncn2[C@H]1CN(Cc2cccs2)C[C@@H](CO)O1 | 4.11% | –
CCCCN(C1CCS(=O)(=O)C1)S(=O)(=O)c1ccc(C(C)C)cc1 (configuration not stated) | 8% | –
O=C(CNC(c1ccccc1)c1ccccc1)Nc1ccc(F)cc1 | 14.2% | –
Cc1ccc(CNC(=O)C2CCN(S(=O)(=O)c3ccc4nc5c(c(C(=O)O)c4c3)CC(C)CC5)CC2)cc1 (configuration not stated) | 3.48% | –
COc1ccc(/C=C(\C#N)C(=O)ONC2=NCCCCC2)cc1 | -1.64% | –
CCc1nccn1CCC(=O)N1CCCC(N2CCN(c3ccccc3F)CC2)C1 (configuration not stated) | 2.69% | –
CCn1nc(C)c(CNC(=O)C2CCC(=O)N(Cc3cccc(F)c3)C2)c1C (configuration not stated) | 3.65% | –
Cc1ccc(C2(C(F)(F)F)N=C3Sc4cc(C)cc(C)c4N3C(=O)N2)cc1 (configuration not stated) | 1.9% | –
CCc1cc2c(=O)c(-c3ccon3)c(N)oc2cc1OC | 5.83% | –
NC(=O)C1CCN(C(=O)c2ccc3c(=O)n(Cc4cccc(Br)c4)c(=S)[nH]c3c2)CC1 | 10.4% | –

Compound | activation | Potency
CCCNC(=O)CCc1c(C)nc2c(c(C)nn2-c2ccccc2)c1C | 6.91% | –
C=CCN1CN(S(=O)(=O)c2ccc(OC)cc2)c2nc3ccccc3nc21 | 7.14% | –
COc1ccc(S(=O)(=O)N2CCCC(C(=O)Nc3ccc(NC(=O)c4ccccn4)cc3)C2)cc1 (configuration not stated) | 2.47% | –
COc1cccc(N=c2oc3c(C)ncc(CO)c3cc2C(N)=O)c1 | 1.86% | –
CCOc1ccccc1NC(=O)C1CCC(CNc2c(N3CCOCC3)c(=O)c2=O)CC1 (configuration not stated) | 4.75% | –
Cc1cc(OCC(=O)N(C)c2c(N)n(Cc3ccccc3)c(=O)[nH]c2=O)c(C(C)C)cc1Cl | -6.45% | –
Cn1c(=O)[nH]c(=O)c2c1[nH]c(=S)n2Cc1ccccc1 | 6.68% | –
CCN(CC)CCCC(C)n1c2nc(=O)[nH]c(=O)c-2nc2cc(Cl)ccc21 (configuration not stated) | – | 100 µM (active)
COc1ccc(C(=O)Nc2nc(-c3ccc(OC)cc3)c(-c3ccc([N+](=O)[O-])cc3)s2)cc1 | – | 112 µM (active)
CN(Cc1nc2ccccc2c(=O)[nH]1)Cc1cc(=O)oc2ccc3ccccc3c12 | 11.7% | –
Cc1cc(-c2ccccc2)n2nc(C)c(-c3ccccc3)c2n1 | 14.6% | –
O=C(O)CCCn1c(=O)c2cccn2c2ccc(F)cc21 | 14.3% | –
COc1cccc(NC(=O)CSc2nnc(Cc3ccc(OC)c(OC)c3)o2)c1 | -2.83% | –
COC(=O)c1sc(N2CCN(Cc3ccccc3)CC2)nc1N | 5.94% | –
O=C(Nc1ccccc1)Oc1cccc2cccnc12 | -3.88% | –
CCOC(=O)/C(C#N)=C/c1ccc(N2CCCCC2)cc1 | – | 79.4 µM (active)
COc1ccccc1CNC(=O)CN1CCC(n2cnc3cc(F)ccc32)CC1 | 6.15% | –
CC1=C(C(=O)N(C(C)C)C(C)C)CC(CC(=O)NCC2CCCCC2)C(=O)N1Cc1ccccc1 (configuration not stated) | -0.709% | –
CN(C)C(=O)c1nc2ccc(Cl)cn2c1CNCc1cccc(OC(F)(F)F)c1 | -1.56% | –

Compound | activation | Potency
CSCCC(NC(N)=O)C(=O)N(C)CC(=O)Nc1ccc(C)cc1 (configuration not stated) | 0.0352% | –
CC(C)CNC(=O)/C=C/C(=O)O | -0.711% | –
Cc1cccc(C2c3[nH]c4ccccc4c3CCN2C(=O)c2cc(-c3cccn3C)n[nH]2)n1 (configuration not stated) | 10.9% | –
Cc1ccc(CNC(=O)c2cccc3c2C(=O)c2ccc(N4CCC(C)CC4)cc2S3(=O)=O)cc1 | – | 89.1 µM (active)
NC1=NOC(=O)C1C1CCCCC1 (configuration not stated) | 4.28% | –
CC(C)C[C@H]1CN=C(Nc2ccccc2)N1CC1CCCCC1 | -4.46% | –
COc1ccc(NC(=O)CCCOc2ccc(C(C)=O)cc2)cc1S(=O)(=O)N1CCCCC1 | 10.2% | –
Cc1cc(C)cc(N(CC(=O)NCC2CCCO2)S(=O)(=O)c2c(C)noc2C)c1 (configuration not stated) | 0.467% | –
CCCCn1c(N)c(N(CCC(C)C)C(=O)c2ccc(COc3ccccc3)o2)c(=O)[nH]c1=O | -3.53% | –
CCCN(CC(=O)Nc1ccc(OC)c(OC)c1)CC(=O)Nc1ccc(F)c(F)c1F | 22% | –
CCCn1c(C)cc(/C=C(\C#N)C(=O)OCC(=O)N(C)c2c(N)n(Cc3ccccc3)c(=O)[nH]c2=O)c1C | 16.6% | –
CSc1cc(C)[nH]c(=O)n1 | 3.8% | –
COc1ccc(-c2nnc(SCC(=O)Nc3cccnc3Cl)n2C)cc1 | -1.22% | –
CCOC(=O)/C(C#N)=C\c1c(C)cc(C)c(COC(C)=O)c1C | 6.7% | –
COc1ccc(-c2onc3ccc(C(C)=O)cc23)cc1 | – | 50.1 µM (active)
COc1ccc(OCC(=O)OCC(=O)Nc2ccc(S(=O)(=O)N3CCCCC3)cc2)cc1 | 7.5% | –
NC(=O)COC(=O)c1sc2cc(F)ccc2c1Cl | -6.18% | –
CC1=C/C(=N\OS(=O)(=O)c2ccccc2)C=CC1=O | -8.64% | –
O=C(NC1(C(F)(F)F)N=C2SCCN2C1=O)c1ccco1 (configuration not stated) | 2.62% | –
